We go through 39 molecules from ChEMBL document CHEMBL5308504, “Tm Shift (DSF) assay results for EUbOPEN Chemogenomics Library” (2023).

In general, ΔTm refers to the change in melting temperature against a reference sample.

The target of the test is Mitogen-activated protein kinase 1 (Homo sapiens) (UniProt P28482). The note with it: Compound concentration 20.0 uM, Protein concentration 2.0 uM, Result type QC Liability.
Sequence of Mitogen-activated protein kinase 1 (Homo sapiens) (P28482 whole entry): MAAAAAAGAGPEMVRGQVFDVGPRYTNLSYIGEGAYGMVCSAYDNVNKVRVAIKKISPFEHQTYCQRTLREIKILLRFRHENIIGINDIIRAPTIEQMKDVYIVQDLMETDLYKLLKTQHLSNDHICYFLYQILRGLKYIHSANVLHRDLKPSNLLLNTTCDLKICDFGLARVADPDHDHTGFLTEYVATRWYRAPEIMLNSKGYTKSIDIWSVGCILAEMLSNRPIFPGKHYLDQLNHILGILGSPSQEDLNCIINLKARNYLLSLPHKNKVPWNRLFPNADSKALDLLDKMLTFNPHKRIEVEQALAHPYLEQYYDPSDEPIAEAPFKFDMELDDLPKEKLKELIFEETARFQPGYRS
Turning to `COc1ccc(-c2cc3c(C)nc(N)nc3n([C@H]3CC[C@H](OCCO)CC3)c2=O)cn1`, the ΔTm stood at 0.38 °C. The value for `COc1cc(C(=O)NCCOCCOCCOCC(=O)N[C@H](C(=O)N2C[C@H](O)C[C@H]2C(=O)NCc2ccc(-c3scnc3C)cc2)C(C)(C)C)ccc1Nc1ncc(C(F)(F)F)c(Oc2cccc3c2C(=O)CC3)n1` was -8.23 °C. Turning to `CN1CCc2cc(Nc3ncc(C(F)(F)F)c(NCc4cc[nH]n4)n3)ccc2C1`, the ΔTm amounted to 1.88 °C. For the molecule `CSc1nc2c(c(=O)n(C)c(=O)n2C)n1C`, the ΔTm was 0.33 °C. Consider `N[C@@H](CC(=O)O)Cn1nnc(-c2ccc(Oc3ncc(Cl)cc3F)cc2)n1`, for which the ΔTm is 0.49 °C. Regarding `CCCCc1oc2ccccc2c1C(=O)c1cc(I)c(OCCN(CC)CC)c(I)c1`, the ΔTm stood at 0.02 °C. With `CCc1nc(-c2cccc(C)c2)c(-c2ccncc2)s1` the figure was 0.28 °C; with `Cn1cc(-c2ccc(-c3cncc(Cl)c3N3CCC4(CCNC4=O)CC3)cc2)cn1`, 0.45 °C.

As to `CCn1c(-c2nonc2N)nc2ccccc21`, the ΔTm amounted to 0.41 °C. Regarding `O=C(Nc1ccc(C(O)(C(F)(F)F)C(F)(F)F)cc1)c1ccc(C(F)(F)F)cc1`, the shift in melting temperature (ΔTm) turned out to be 0.19 °C.

For `CC(=O)c1c(C)c2cnc(Nc3ccc(N4CCN(CCCCNC(=O)COc5cccc6c5C(=O)N(C5CCC(=O)NC5=O)C6=O)CC4)cn3)nc2n(C2CCCC2)c1=O` (centres undefined), the ΔTm is 0.16 °C.

On to `CC(C)c1cnn2c(NCc3ccccc3)cc(NCCCCCCN)nc12`, for which the ΔTm was found to be 0.38 °C. The value for `CC(=O)c1c(C)c2cnc(Nc3ccn(C)n3)nc2n(C2CCCC2)c1=O` was 0.48 °C. The value for `COCc1c(-c2cc3cc(C)cc(OC)c3s2)c2c(N)ncnn2c1CN[C@@H]1CCNC1=O` was 0.28 °C; that for `CC1CCN(c2ccnc(NCc3cn(C)cn3)n2)CC1` was 0.75 °C. The value for `NCCCc1c(C(=O)O)[nH]c2ccc(C(=O)Nc3ccccc3)cc12` was 0.25 °C; that for `COCCOCn1c(S(C)(=O)=O)nc2c1c(=O)n(C)c(=O)n2C` was -0.83 °C. With `CN1C(=O)Cc2ccc(-c3ccc(C[C@@H](C#N)NC(=O)[C@@H]4N[C@H]5CC[C@@H]4C5)c(F)c3)cc21`, the ΔTm is -0.2 °C.

Regarding `C=C1/C(=C\C=C2/CCC[C@]3(C)[C@@H]([C@H](C)CCCC(C)(C)O)CC[C@@H]23)C[C@@H](O)C[C@@H]1O`, the thermal shift (ΔTm) was -0.74 °C. With `CN1Cc2nccc(-c3cn(C)nc3-c3ccc(F)cc3)c2C1=O` the figure was 0.37 °C. With `CC(C)[C@H](CO)Nc1nc(Nc2ccc(C(=O)O)c(Cl)c2)c2ncn(C(C)C)c2n1` the figure was 4.14 °C; with `COc1cc2c(cc1CC=C(C)C)C(=O)C[C@@H](c1ccc(O)cc1)O2`, 0.34 °C; with `c1ccc2c(-c3coc4cc(-c5ccc(N6CCNCC6)cc5)cnc34)ccnc2c1`, 0 °C. The value for `CCn1ccc(Nc2ncc3c(n2)-c2c(nn(C)c2-c2ccc(-c4cnn(C)c4)cc2Cl)CC3)n1` was 0.81 °C; that for `O=C(O)c1ccnc(N2CC(O)(c3ccc(OCc4c(-c5c(Cl)cccc5Cl)noc4C4CC4)cc3Cl)C2)c1` was -0.58 °C. On to `COc1cc(C(=O)NCCOCCOCCOCC(=O)N[C@H](C(=O)N2C[C@@H](O)C[C@H]2C(=O)NCc2ccc(-c3scnc3C)cc2)C(C)(C)C)ccc1Nc1ncc(C(F)(F)F)c(Oc2cccc3c2C(=O)CC3)n1`, for which the shift in melting temperature (ΔTm) worked out at 0.73 °C.

Regarding `CC(C)(O)CNC(=O)N1C(=O)N(c2cccc(C(F)(F)F)c2)C2=C(C(=O)CC2)[C@@H]1c1ccc(C#N)cc1`, the ΔTm is 0.17 °C. Regarding `COc1cc(Oc2nc(-c3ccc(NC(=O)C4CCOC4)cc3)nn3c(C)nc(C)c23)cc(OC)c1OC` (centres undefined), the ΔTm is 0.18 °C. With `COc1cc(-c2cc3ncccc3c(O[C@@H](C)[C@H]3CNC(=O)C3)n2)cc(OC)c1OC` the figure was 0.06 °C. As for `O=C(Nc1ccc(Cl)c(-c2ccccn2)c1)c1cccc(COc2ccc(Br)cc2CNCCO)c1`, the thermal shift (ΔTm) is -0.69 °C. The value for `CN[C@@H](C)C(=O)N[C@H]1CN(C(=O)CC(C)C)CC[C@H]2CC[C@@H](C(=O)NC(c3ccccc3)c3ccccc3)N2C1=O` was 0.19 °C; that for `CC(C)(C)NC(=O)c1cncn1C1CCN(c2ccc(-c3nnc(C(F)(F)F)o3)cn2)CC1` was 0.18 °C; that for `CN(C)C(=O)Cn1cc(-c2nc(C3(c4ccc(-c5cnc(N)nc5)cc4)CC3)no2)cn1` was 0.16 °C. With `C[S+]([O-])c1ccc(-c2nc(-c3cccc(I)c3)c(-c3ccncc3)[nH]2)cc1` (centres undefined) the figure was -1.08 °C. With `CCc1ccccc1C(=O)Nc1n[nH]c2c(C)c(F)c(C3C(C#N)=C(C)N(C)C(C)=C3C#N)cc12` the figure was 0.38 °C; with `CC1CCN(C(=O)[C@@H](CCn2cccc2C#N)NS(=O)(=O)c2cccc3[nH]ccc23)CC1`, -8.81 °C; with `N[C@@H]1CCCC[C@H]1Oc1ccc2ncc(-c3cc4ccccc4o3)n2n1`, 0.17 °C. In the case of `CC(=O)N1CCC(c2ccc(C(=O)NC(=N)N)cc2C(F)(F)F)CC1`, the ΔTm is 0.32 °C.

For `Cc1sc(C(=O)c2cncnc2N[C@@H]2C[C@H](COS(N)(=O)=O)[C@@H](O)C2)cc1[C@@H]1NCCc2ccc(Cl)cc21`, the ΔTm is -0.53 °C.
